PubChem BioAssay (NCI)
Compounds without any hit were thinned out: in the full panel of roughly 79,000, 15% have a hit. A number with no mark means an inactive call. Rule as the data show it: active = growth inhibition above about 70%; inactive = the rest.

Test: NCI Yeast Anticancer Drug Screen. Data for the mlh1 rad18 strain (AID 175)
Details: S. cerevisiae mlh1 rad18 strain growth inhibition; at 50.0 µM; stronger effect = higher value
In short: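 Genetically defined yeast (DNA repair-deficient) exposed to compounds; growth inhibition determined relative to vehicle.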

| SMILES | growth inhibition |
| --- | --- |
| Cc1cccc(OC(=O)Oc2cccc(C)c2)c1 | 31.1% |
| CC(=O)O[C@]12CCCCCCC1C1(O)C(O)CCC[C@H]12 (some centres undefined) | -36.6% |
| COC(=O)C1C(COS(C)(=O)=O)ON2CCC(OC)(OC)C12 (centres undefined) | 43.1% |
| COc1ccc(/C=C2\C=Cc3ccccc32)cc1OC | 4.75% |
| C[C@@H]1CN(c2ccccc2)C[C@H](C)OS(=O)O1 (some centres undefined) | -0.7% |
| CN(C)C(=O)Nc1cccc(OC(=O)NCCCl)c1 | 20.7% |
| O=COC1CCCCCC1 | 12.9% |
| O=C(NC1(C(=O)O)CCCC1)C(F)(F)F | -8.25% |
| Cc1cc(Cl)cc(Cl)c1OCC(=O)Nc1ccc(Cl)cc1 | -7.7% |
| CC(=O)N(C)Cc1c(O)ccc2ccccc12 | 12.7% |
| CC1=CC(=O)C(=O)c2ccccc21 | -4.9% |
| CCOC(=O)/C=C/c1ccc(F)cc1 | 10.9% |
| Cc1c(O)c(=O)ccn1C1OC(CO)C(O)C1O (centres undefined) | 26% |
| COc1ccc(NNc2ccc(OC)cc2)cc1 | -9.5% |
| O=C(/C=C/C(=O)NCc1ccccc1)NCc1ccccc1 | -5.95% |
| COc1ccc(C(=O)C(C)(c2nc3n(c2O)C(=N)N=N3)c2nc3n(c2O)C(=N)N=N3)cc1 (centres undefined) | -7.95% |
| O=C1c2ccccc2C(=O)N1CC(F)(F)F | -12.3% |
| O=C(c1cccc([N+](=O)[O-])c1)N1CCCCC1 | -5.05% |
| O=C1C(Cl)=C(NC(CO)(CO)CO)C(=O)c2ccccc21 | 8.15% |
